Experimental data from PubChem BioAssay (NCATS).
Records with an inconclusive call do not appear. Activity calls are given as the source filed them. Unless noted, calls come from the whole dose curve; as a rule, active = well fitted curve in the direction sought with a large enough effect; inconclusive = small, poorly fitted or top-dose-only effect, or another doubt; inactive = no such curve, though single readings can be large; an effect the other way counts as inactive or inconclusive.

Tests used:
[1] = Cell Viability - BJ (AID 421; calls by dose curve;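 note: potency is the fitted concentration of half-maximal effect; cells exposed to compound for 40 hours at 37 °C before readout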); conditions: BJ fibroblast viability, qHTS
Method in brief: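 Luminescent ATP signal (CellTiter-Glo, 20 min at room temperature) served as the read-out of viable BJ cells after 40 hours of compound treatment. Responses were scaled between DMSO and 100 uM tamoxifen, and AC50 values were obtained by Hill modeling.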

[2] = Cell Viability - Jurkat (AID 426;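 active = dose-dependent loss of cell ATP signal giving a full or clear fitted curve, ranked by lower potency value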;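 note: potency is the fitted concentration of half-maximal effect; cells exposed to compound for 40 hours at 37 °C before ATP read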); conditions: qHTS
Method in brief: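 Luminescent ATP read-out (CellTiter-Glo, 20 min at room temperature) after 40 hr compound exposure at 37 °C of Jurkat E6-1 cells, 5000/well. Decreased ATP taken as cytotoxicity; AC50 from standard Hill equation.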

[3] = Cell Viability - Hek293 (AID 427;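 active = compounds whose dose-response curve shows a full or clear partial loss of cell viability, called from curve shape rather than a numeric limit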;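 note: potency is the fitted concentration of half-maximal effect; cells exposed to compound for 40 hours at 37 °C before reading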); conditions: qHTS
Method in brief: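 Luminescent ATP read-out (CellTiter-Glo, 20 min RT) after 40 hr compound exposure at 37 °C in complete medium. Signal normalized to DMSO (basal) and 100 uM tamoxifen (100% inhibition); concentration-response fitted with the standard Hill equation to give AC50.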

[4] = Cell Viability - HepG2 (AID 433; calls by dose curve;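 note: potency is the fitted concentration of half-maximal effect; potency for ATP loss meaning cytotoxicity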); conditions: qHTS
Method in brief: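 Read-out is luciferase-based quantitation of cellular ATP as a measure of viable HepG2 cells after 40 h treatment at 37 °C. Signal decrease is scaled between DMSO-only and 100 uM tamoxifen controls, with AC50 fitted by the Hill equation.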

[5] = Cell Viability - SK-N-SH (AID 435; calls by dose curve; note: potency is the fitted concentration of half-maximal effect); conditions: SK-N-SH neuroblastoma cell viability qHTS
Method in brief: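 Luminescent ATP signal served as the viability read-out after 40 hours of compound treatment of human neuroblastoma SK-N-SH cells. Concentration-response data, scaled between DMSO and 100 uM tamoxifen, gave AC50 values by standard Hill modeling.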

[6] = target: Mitogen-activated protein kinase 10 (Mus musculus) (UniProt Q61831); experiment: JNK3 AlphaScreen Assay (AID 530; active = well fitted curve in either direction with a large enough effect, not every such curve was filed as active;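 note: kinase came from lysate of stimulated human HepG2 cells; signal reports phosphorylation of biotinylated GST-cJun 1-79 at Ser73 with 10 µM ATP; % is set by controls: 0 for no effect and ±100 for the full control effect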); conditions: JNK3 lysate, c-Jun phosphorylation; series mostly up to 25.6 µM
Method in brief: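 HepG2 lysate (IL-1b/TNFa pre-activated) + biotin-GST-cJun 1-79 + anti-pSer73 cJun; cpd titration, 15 min RT; ATP 10 uM start; Tris pH 7.6, MgCl2, DTT, vanadate; beads in EDTA buffer; AlphaScreen.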

[7] = Cell Viability - N2a (AID 540); conditions: N2a mouse neuroblastoma cell viability; series mostly up to 92.2 µM;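 note: plate controls were DMSO alone for no effect and tamoxifen control for full effect; nearly all actives have a fitted effect of over 45% in size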
Method in brief: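 N2a mouse neuroblastoma, 1500 cells/well, 5 hr settle; compound 40 hr, 37 °C; CellTiter-Glo 20 min RT; luminescence; Hill-fit AC50.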

[8] = Cell Viability - NIH 3T3 (AID 541); conditions: NIH 3T3 cell viability, qHTS; series mostly up to 92.2 µM;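 note: plate controls were DMSO alone for no effect and tamoxifen positive control for full effect; nearly all actives have a fitted effect of over 25% in size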
Method in brief: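 qHTS format; 40 hr compound exposure, 37 °C; CellTiter-Glo luminescence (cellular ATP) read-out after 20 min at RT. Decrease in ATP = cytotoxicity; AC50 from standard Hill fit.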

[9] = Cell Viability - HUV-EC-C (AID 542); conditions: HUV-EC-C endothelial cell viability, qHTS; series mostly up to 92.2 µM; note: % is set by controls: 0 for no effect and ±100 for the full control effect; nearly all actives have a fitted effect of over 35% in size
Method in brief: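 Luminescent ATP read-out (CellTiter-Glo, 20 min room temperature) after 40 hr compound treatment of HUV-EC-C cells at 37 °C. Concentration-response data fitted with the standard Hill equation to give AC50; tamoxifen and doxorubicin served as positive controls.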

[10] = Cell Viability - H-4-II-E (AID 543); conditions: H-4-II-E rat hepatoma viability; series mostly up to 92.2 µM; note: % is set by controls: 0 for no effect and ±100 for the full control effect; nearly all actives have a fitted effect of over 35% in size
Method in brief: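 qHTS, rat hepatoma H-4-II-E, 1500 cells/well; 40 hr compound exposure, 37 °C; CellTiter-Glo ATP luminescence after 20 min RT; AC50 by standard Hill fit.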

[11] = Cell Viability - Renal Proximal Tubule (AID 545); conditions: renal proximal tubule cells viability, primary cells of rat origin; series mostly up to 91.7 µM;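 note: 0% = DMSO only and -100% = 100 µM tamoxifen; nearly all actives have a fitted effect of over 40% in size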
Method in brief: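 Luminescent ATP signal (CellTiter-Glo) served as the viability read-out after 40 hr compound exposure of freshly isolated rat proximal tubule cells at 37 °C. Concentration-dependent ATP loss was fitted with the Hill equation to give AC50.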

[12] = Cell Viability - Mesenchymal (AID 546); conditions: mesenchymal cells viability, qHTS; series mostly up to 91.7 µM;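 note: cells exposed to compound for 40 hours before reading; 0% = DMSO only and -100% = 100 µM tamoxifen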
Method in brief: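 Human renal mesenchymal cells (glomerulus-derived), 1000 cells/well, 5 hr 37 °C pre-incubation; compound 40 hr, 37 °C; CellTiter-Glo, 20 min RT; luminescence; AC50 via Hill equation.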

[13] = target: Cytochrome P450 1A2 (Homo sapiens) (UniProt P05177); experiment: p450-cyp1a2 (AID 410; calls by dose curve; note: potency is the fitted concentration of half-maximal effect;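 for activity change, negative = inhibition: -100% = full effect of reference inhibitor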); conditions: recombinant CYP1A2, luciferin-ME demethylation, luminescence; series mostly up to 25.6 µM
Method in brief: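 20nM CYP1A2, 100uM Luciferin-ME (=Km), 100mM KPO4; cpd 10 min RT; +NADPH regen, 60 min RT; stop/detect 20 min; luminescence. Normalized to furafylline 57 uM = full inhibition.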

[14] = target: Glucocorticoid receptor (Homo sapiens) (UniProt P04150); experiment: GR-GFP Redistribution (AID 450;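 active = compounds whose dose series gives a full or clear partial fitted curve of increased nuclear translocation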; note: potency is the fitted concentration of half-maximal effect); conditions: U2OS GR-GFP nuclear translocation, laser cytometry, 2 h
[15] = target: Glucocorticoid receptor (Homo sapiens) (UniProt P04150); experiment: GR-EFC Redistribution (AID 451; calls by dose curve; note: potency is the fitted concentration of half-maximal effect); conditions: CHO-K1 GR-EFC translocation, beta-gal luminescence, 2 h
Method in brief: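 CHO-K1 cells expressing nuclear EA and GR-ED fragments of b-gal; compounds titrated up to 46 uM final, 2 h at 37 C. GR nuclear translocation read as complemented b-gal luminescence after 1 h RT detection.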

[16] = target: 3',5'-cyclic-AMP phosphodiesterase 4B (Homo sapiens) (UniProt Q07343); experiment: qHTS Assay for Inhibitors of PDE-IV (AID 607; active = well fitted activation curve with a large enough effect in the main read-out, with a control signal flat, not every such curve was filed as active; note: % of control where 0% means no effect); conditions: HEK293 ACTOne CNG channel cells, membrane potential fluorescence; series mostly up to 22.9 µM
Method in brief: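 ACTOne HEK293 cells carry a modified cAMP-gated CNG channel and express endogenous PDE4; plated 1000 cells/well, compounds up to 22.9 uM final. Membrane-potential dye fluorescence (ex 535/em 590) was read; parental cells received 10 uM forskolin + 100 uM RO 20-1724.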

[17] = NFAT Signaling Pathway (AID 444; active = well fitted curve in either direction with a large enough effect, not every such curve was filed as active;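 note: carbachol stimulus at about its EC50 of 1 µM final; % is set by controls: 0 for no effect and ±100 for the full control effect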); conditions: Jurkat NFAT-bla M1, carbachol, beta-lactamase ratio, 5 h; at 17.2 µM (top of the series) unless noted
Method in brief: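 Jurkat cells with NFAT-driven β-lactamase reporter and co-expressed M1 receptor, stimulated with carbachol (final 1 uM, ~EC50), compound titration, 5 h at 37 °C. CCF4 loaded 1 h at RT; 460/530 nm ratio gave %activity and AC50.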

[18] = Stat Signaling Pathway (AID 446; active = well fitted curve in either direction with a large enough effect, not every such curve was filed as active;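 note: ME-180 cervical cancer cells given 40 pM IL-6 alongside compound; SIE-controlled beta-lactamase reporter measured as 460/530 nm FRET emission ratio; % is set by controls: 0 for no effect and ±100 for the full control effect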); conditions: ME-180 SIE beta-lactamase reporter, IL-6 stimulated, 5 h; series mostly up to 17.2 µM
Method in brief: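 Compound effects on IL-6-induced STAT reporter activity were measured in ME-180 cells. After overnight culture, cells were co-treated with 40 pM IL-6 for 5 hrs before beta-lactamase substrate loading at room temperature.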

[19] = AP1 Signaling Pathway (AID 357; active = well fitted curve in either direction with a large enough effect, not every such curve was filed as active; note: % is set by controls: 0 for no effect and ±100 for the full control effect); conditions: ME-180 (cervical carcinoma) AP-1-bla reporter, EGF-induced, beta-lactamase ratio, 5 h; series mostly up to 17.2 µM
Method in brief: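 AP-1-bla ME-180 cells with beta-lactamase reporter under AP-1 response element, stimulated with EC50 EGF; compounds titrated, 5 hours at 37 degrees Celsius. CCF4 read at 460/530 nm ratio; positive and negative modulators judged by AC50.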

Cytochrome P450 1A2 (Homo sapiens), sequence (P05177 whole entry, looked up): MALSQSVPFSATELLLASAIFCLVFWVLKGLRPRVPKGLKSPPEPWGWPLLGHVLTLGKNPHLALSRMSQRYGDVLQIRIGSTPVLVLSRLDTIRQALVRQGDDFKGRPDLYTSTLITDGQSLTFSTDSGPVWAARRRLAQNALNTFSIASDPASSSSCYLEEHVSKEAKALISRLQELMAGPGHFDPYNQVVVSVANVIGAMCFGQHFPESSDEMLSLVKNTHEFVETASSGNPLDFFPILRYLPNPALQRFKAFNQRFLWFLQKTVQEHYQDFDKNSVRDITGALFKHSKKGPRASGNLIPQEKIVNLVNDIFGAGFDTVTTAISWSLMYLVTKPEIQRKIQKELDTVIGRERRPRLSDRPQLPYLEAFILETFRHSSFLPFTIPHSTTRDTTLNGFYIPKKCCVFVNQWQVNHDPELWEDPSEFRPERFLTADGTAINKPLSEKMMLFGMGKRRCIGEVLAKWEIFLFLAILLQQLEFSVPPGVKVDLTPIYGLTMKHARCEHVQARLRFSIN
3',5'-cyclic-AMP phosphodiesterase 4B (Homo sapiens), sequence (Q07343 whole entry, looked up): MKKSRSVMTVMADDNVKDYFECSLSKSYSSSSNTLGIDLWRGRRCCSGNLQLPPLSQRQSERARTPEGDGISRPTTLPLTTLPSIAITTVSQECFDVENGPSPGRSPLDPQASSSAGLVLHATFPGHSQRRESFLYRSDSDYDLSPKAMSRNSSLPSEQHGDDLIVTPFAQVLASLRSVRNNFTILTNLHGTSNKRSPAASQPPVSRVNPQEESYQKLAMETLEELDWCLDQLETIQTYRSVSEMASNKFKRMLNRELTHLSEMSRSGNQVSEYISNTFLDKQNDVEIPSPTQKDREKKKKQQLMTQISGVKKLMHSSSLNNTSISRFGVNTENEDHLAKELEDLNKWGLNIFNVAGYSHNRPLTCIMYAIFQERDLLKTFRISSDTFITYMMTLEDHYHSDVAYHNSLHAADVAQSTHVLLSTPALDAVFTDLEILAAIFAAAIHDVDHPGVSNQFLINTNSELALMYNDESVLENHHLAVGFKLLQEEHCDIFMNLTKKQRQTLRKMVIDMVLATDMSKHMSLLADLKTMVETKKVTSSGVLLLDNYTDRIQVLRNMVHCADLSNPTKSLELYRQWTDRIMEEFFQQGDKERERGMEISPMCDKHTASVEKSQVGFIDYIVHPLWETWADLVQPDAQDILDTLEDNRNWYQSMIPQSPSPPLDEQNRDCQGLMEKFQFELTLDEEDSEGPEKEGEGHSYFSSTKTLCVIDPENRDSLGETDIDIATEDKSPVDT
Glucocorticoid receptor (Homo sapiens), sequence (P04150 whole entry, looked up, the tested form may be a part): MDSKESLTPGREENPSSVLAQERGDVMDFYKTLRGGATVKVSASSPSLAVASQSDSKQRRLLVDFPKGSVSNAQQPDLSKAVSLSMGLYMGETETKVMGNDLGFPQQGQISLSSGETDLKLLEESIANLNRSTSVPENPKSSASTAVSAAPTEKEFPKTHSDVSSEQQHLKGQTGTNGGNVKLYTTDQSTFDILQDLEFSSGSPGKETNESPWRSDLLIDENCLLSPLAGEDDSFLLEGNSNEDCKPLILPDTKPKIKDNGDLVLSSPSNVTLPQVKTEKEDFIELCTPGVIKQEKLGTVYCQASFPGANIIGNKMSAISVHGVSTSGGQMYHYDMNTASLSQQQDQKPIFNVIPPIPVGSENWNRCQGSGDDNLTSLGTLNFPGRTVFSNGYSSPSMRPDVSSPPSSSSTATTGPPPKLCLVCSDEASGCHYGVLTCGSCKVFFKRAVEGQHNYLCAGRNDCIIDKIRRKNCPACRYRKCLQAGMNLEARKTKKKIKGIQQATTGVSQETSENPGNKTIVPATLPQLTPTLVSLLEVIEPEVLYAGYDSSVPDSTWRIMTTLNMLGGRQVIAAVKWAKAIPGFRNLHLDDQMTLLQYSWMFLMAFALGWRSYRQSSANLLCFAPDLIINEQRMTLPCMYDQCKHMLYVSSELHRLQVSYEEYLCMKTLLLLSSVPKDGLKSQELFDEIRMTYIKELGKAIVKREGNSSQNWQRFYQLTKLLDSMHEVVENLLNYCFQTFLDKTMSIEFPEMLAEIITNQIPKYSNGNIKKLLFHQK

CCCC(O)C(CC)CO (stereo not given)
inactive: Potency [1] > 92 µM | Potency [2] > 92 µM | Potency [3] > 92 µM | Potency [4] > 92 µM | Potency [5] > 92 µM | outcome [6] | outcome [7] | outcome [8] | outcome [9] | outcome [10] | outcome [11] | outcome [12]

CCCCCC(N)=O
inactive: Potency [1] > 92 µM | Potency [2] > 92 µM | Potency [3] > 92 µM | Potency [4] > 92 µM | Potency [5] > 92 µM | outcome [6] | outcome [7] | outcome [8] | outcome [9] | outcome [10] | outcome [11] | outcome [12]

CN(C(=O)c1c(O)c2ccccc2n(C)c1=O)c1ccccc1
inactive: Potency [13] | Potency [14] > 46 µM | Potency [15] > 46 µM | outcome [6] | outcome [16]

O=C1c2ccccc2S(=O)(=O)N1CCCCN1CCN(c2ncccn2)CC1
inactive: Potency [14] > 46 µM | Potency [15] > 46 µM | outcome [6]

O=C(c1ccccc1)C(O)c1ccccc1 (stereo not given)
inactive: Potency [1] > 92 µM | Potency [2] > 92 µM | Potency [3] > 92 µM | Potency [4] > 92 µM | Potency [5] > 92 µM | outcome [6] | outcome [7] | outcome [8] | outcome [9] | outcome [10] | outcome [11] | outcome [12]

C[N+](C)(C)CC[N+]1(C)Cc2c(Cl)c(Cl)c(Cl)c(Cl)c2C1
inactive: Potency [13] | Potency [14] > 46 µM | Potency [15] > 46 µM | outcome [6] | outcome [16]

Cc1c(N(C)C)c(=O)n(-c2ccccc2)n1C
inactive: Potency [1] > 92 µM | Potency [2] > 92 µM | Potency [3] > 92 µM | Potency [4] > 92 µM | Potency [5] > 92 µM | activity change, negative = inhibition [17] -3.81% | outcome [18] | Potency [14] > 20.6 µM | Potency [15] > 20.6 µM | outcome [6] | outcome [7] | outcome [8] | outcome [9] | outcome [10] | outcome [11] | outcome [12] | outcome [16]

O=C(O)CCCCC1CCSS1 (stereo not given)
inactive: Potency [1] > 92 µM | Potency [2] > 92 µM | Potency [3] > 92 µM | Potency [4] > 92 µM | Potency [5] > 92 µM | outcome [6] | outcome [7] | outcome [8] | outcome [9] | outcome [10] | outcome [11] | outcome [12]

C[C@@H](N)C(=O)O
inactive: Potency [14] > 46 µM | Potency [15] > 46 µM | outcome [6]

CC1(C)S[C@@H]2[C@H](NC(=O)C(C(=O)O)c3ccccc3)C(=O)N2[C@H]1C(=O)O (stereo not given in full)
inactive: outcome [19] | outcome [18] | Potency [14] > 20.6 µM

CCCNC(C)(C)COC(=O)c1ccccc1
inactive: outcome [19] | outcome [18] | Potency [14] > 20.6 µM | Potency [15] > 20.6 µM | outcome [6] | outcome [16]

CCCCCCCC(=O)OCC(COC(=O)CCCCCCC)OC(=O)CCCCCCC
inactive: Potency [1] > 92 µM | Potency [2] > 92 µM | Potency [3] > 92 µM | Potency [4] > 92 µM | Potency [5] > 92 µM | outcome [6] | outcome [7] | outcome [8] | outcome [9] | outcome [10] | outcome [11] | outcome [12]

O=C1C(c2[nH]c3ccccc3c2O)=Nc2ccccc21
inactive: Potency [1] > 92 µM | Potency [2] > 92 µM | Potency [3] > 92 µM | Potency [4] > 92 µM | Potency [5] > 92 µM | outcome [7] | outcome [9] | outcome [10] | outcome [11] | outcome [12]

CC(=O)Nc1cccc(O)c1
inactive: Potency [1] > 92 µM | Potency [2] > 92 µM | Potency [3] > 92 µM | Potency [4] > 92 µM | Potency [5] > 92 µM | outcome [6] | outcome [7] | outcome [8] | outcome [9] | outcome [10] | outcome [11] | outcome [12]

CC1CC(OC(=O)c2ccccc2O)CC(C)(C)C1 (stereo not given)
inactive: Potency [1] > 92 µM | Potency [2] > 92 µM | Potency [3] > 92 µM | Potency [4] > 92 µM | Potency [5] > 92 µM | outcome [6] | outcome [7] | outcome [8] | outcome [9] | outcome [10] | outcome [11] | outcome [12]

CC[N+](C)(CC)CCOC(=O)C1c2ccccc2Oc2ccccc21
inactive: outcome [18] | outcome [6] | outcome [16]
active: Potency [13] 10 µM
